Assay results taken from PubChem BioAssay AID1220 (Sanford-Burnham Center for Chemical Genomics, 2008).
The campaign covered roughly 190,000 compounds. About 1,300 (0.68%) were called active. Shown is part of a subset that was picked to be rich in actives. A number with no mark means an inactive call. No stated cut-off is given here; in the data, active means inhibition above about 50%; inactive means the rest.

Biological target: Mannose-6-phosphate isomerase (Homo sapiens) (UniProt P34949)
Assay: human PMI inhibitors, high substrate, primary screen, biochemical, fluorescence intensity, high mannose 6-phosphate (AID 1220)
Settings: recombinant PMI enzyme, coupled fluorescence intensity; at 20 µM; stronger effect = higher value

Chain of Mannose-6-phosphate isomerase (Homo sapiens) (P34949 whole entry, looked up): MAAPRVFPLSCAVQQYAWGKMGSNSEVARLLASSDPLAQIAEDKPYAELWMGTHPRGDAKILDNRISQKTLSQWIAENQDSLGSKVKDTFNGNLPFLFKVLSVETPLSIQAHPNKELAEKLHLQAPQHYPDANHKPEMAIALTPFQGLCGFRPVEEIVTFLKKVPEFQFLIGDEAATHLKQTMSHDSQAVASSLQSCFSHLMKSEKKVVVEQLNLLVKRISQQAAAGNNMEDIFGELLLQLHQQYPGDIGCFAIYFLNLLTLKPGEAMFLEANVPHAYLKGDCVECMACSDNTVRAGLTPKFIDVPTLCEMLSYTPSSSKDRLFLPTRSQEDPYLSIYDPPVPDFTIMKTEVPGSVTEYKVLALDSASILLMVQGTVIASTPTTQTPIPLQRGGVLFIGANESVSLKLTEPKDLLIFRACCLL

SMILES | inhibition
CC(C)C(O)(C#CCN1CCCCC1)C(C)C | 2.1%
COc1cccc(C=NCC(C)N=Cc2cccc(OC)c2O)c1O (centres undefined) | 52.3% (active)
CC(=O)NC(c1ccc(C)cc1)c1cc([N+](=O)[O-])c2cccnc2c1O (centres undefined) | 64.9% (active)
O=C(O)c1cccc(N2C(=O)/C(=C/c3ccc(SCc4ccc(Cl)cc4)o3)SC2=S)c1 | 67.9% (active)
CN(c1ccc(OCC(=O)Nc2nc(-c3ccccc3)cs2)cc1)S(=O)(=O)c1ccc(F)cc1 | 8.4%
Cc1c(Nc2cc(N3CCCCCC3)c3nonc3c2[N+](=O)[O-])c(=O)n(-c2ccccc2)n1C | 51.5% (active)
CCOc1ccc(N2CSC3=C(C#N)C(c4ccco4)CC(=O)N3C2)cc1 (centres undefined) | -62.8%
O=C(Nc1cccc(NC(=O)C2CCCO2)c1)c1ccco1 (centres undefined) | 13.7%
CCC(CC)N=C1NS(=O)(=O)c2cc([N+](=O)[O-])ccc21 | -4.3%
CN1CCN(C(=O)C2=C[C@@H](c3ccccc3)C[C@@H](OCc3ccc(CO)cc3)O2)CC1 | 1.7%
COc1ccc(S(=O)(=O)N=C2C=C(C)C(=O)C(C)=C2)cc1 | 61.5% (active)
Oc1ccc(CN2CCCCC2)c2cccnc12 | 50.5% (active)
CCOc1cc(C(c2c(C)[nH][nH]c2=O)c2c(C)[nH][nH]c2=O)ccc1O | 49.7%
CCOc1cc(NC(=S)Nc2cccc(OC)c2)c(OCC)cc1NC(=O)c1ccc(C)cc1 | 55.1% (active)
CCOc1ccc(C(=O)N[C@H](C(=O)Nc2cccc(S(=O)(=O)N3CCCCC3)c2)C(C)C)cc1 | 57.6% (active)
O=C(Nc1ccc(Cl)cc1)N(Cc1nnc2n1CCCCC2)c1ccccc1 | -8.1%
COc1cc2c(C(=O)N3CCN(C)CC3)c(C)oc2cc1Br | 11.7%
CSc1ccc(/C=N/NC(=O)CNc2cccc3ccccc23)cc1 | 17.1%
C=C1C(=O)[C@@]23[C@H](O)C[C@@H]4C(C)(C)CC[C@H](O)[C@@]4(C)[C@@H]2CC[C@@H]1[C@H]3O | 3.9%
CCOc1ccccc1-c1c2cc(O)c(=O)cc-2oc2cc(O)c(O)cc12 | 42%

SMILES | inhibition
O=C(c1cccc(F)c1)N1CCN(c2cc(N3CCCCC3)c(F)cc2[N+](=O)[O-])CC1 | 15.2%
CCCCC(=O)NC1(C(F)(F)F)C(=O)N(Cc2ccco2)C(C)=C1C(=O)OC (centres undefined) | 2.6%
[O-][n+]1ccc(C2CC2)cc1 | 7.7%
COc1cc(C(=O)Oc2c(CN3CCOCC3)cc(Cl)c3cccnc23)cc(OC)c1OC | 35.9%
O=C1c2ccccc2C(=O)N1CCSc1ncn[nH]1 | -12%
CC1(C)CC(=O)C2=C(C1)NC(=O)CC2c1ccc(F)cc1 (centres undefined) | -3.1%
CCOc1cc(C(N)=O)cc(Cl)c1OCC | 1.7%
CSc1nsc(/C=C/Nc2ccc(C)c(C)c2)c1C#N | 40.1%
CC(C)CNC(=O)COC(=O)c1cc(S(=O)(=O)N(C)C)ccc1N1CCCC1 | 4.7%
COCCNC(=O)C(C(=O)c1ccc(F)cc1)n1cc(C)ccc1=O (centres undefined) | 19.5%
O=C1C(Cl)=C(NCCN2CCCCC2)C(=O)c2ccccc21 | 54.3% (active)
Cc1c(Cl)c([N+](=O)[O-])nn1CCCC(=O)N1CCN(c2ccccc2)CC1 | -19.1%
Cc1cc(N)ccc1N1CCCC1 | 25.9%
Cc1cccc[n+]1C1C(c2ccc([N+](=O)[O-])cc2)C(C#N)=C(C(=C=[N-])C#N)NC1(O)C1CC1 (centres undefined) | 15.2%
CCn1c(SCC(=O)N/N=C/c2cc(OC)c(O)c(OC)c2)nc2ccccc21 | -11%
CC(=O)c1coc2c1cc(O)c1ccccc12 | 4.7%
CN(C)c1ccc(N=Cc2nc(-c3ccccc3)oc2O)cc1 | 31%
NC(=O)C1=C[C@H](c2ccccc2)C[C@H](OCc2ccc(CO)cc2)O1 | 59.2% (active)
O=C(N1CCOCC1)N(CCN1CCOCC1)Cc1cccc2ccccc12 | 6.2%
CCc1nc2c(sc3nc4c(cc32)COC(C)(C)C4)c(=O)n1CCN(CC)CC | 3.8%

SMILES | inhibition
Cc1ccc(C)c(C(=O)COc2ccc(C)nc2[N+](=O)[O-])c1 | 18.4%
Cc1cc(C)c(S(=O)(=O)Nc2cc(SCC(=O)O)c(O)c3ccccc23)cc1C | 21.6%
O=C(O)CCn1c2c(c3ccccc31)CCCC2 | 8.9%
N#Cc1c(N2CCCCC2)nc(N)c2c(N)nc3c(c12)CC(CCl)O3 (centres undefined) | 47.3%
CN(C)c1nc(Oc2ccc(=O)[nH]n2)nc(N2CCCCC2)n1 | -0.1%
COc1cccc(NC(=O)c2ccc(-c3ccccc3[N+](=O)[O-])o2)c1 | -0.2%
CCOc1cc(-c2conc2N)cc(OCC)c1OCC | 4.6%
CCC(=O)Nc1nc2c(s1)COc1ccccc1-2 | 6.3%
CCOC(=O)Cn1cc(C(=O)c2cccs2)c2ccccc21 | 5.6%
Cc1ccc(NC(=O)C2CCCN2C(=O)NC2CCCCC2)cc1 (centres undefined) | 7.7%
O=C(COC(=O)/C=C/c1cccc([N+](=O)[O-])c1)NCCCN1CCCC1=O | -2.9%
CCN(CC)c1ccc(/C=N/NS(=O)(=O)c2cccc([N+](=O)[O-])c2)cc1 | -83.2%
Cc1cccc(C)c1-n1cccc1/C=C1\SC(=S)N(c2cccc(C(=O)O)c2)C1=O | 3%
O=S(=O)(c1ccc(Cl)cc1)N1CCN(c2ccc(N3CCOCC3)nn2)CC1 | -2.7%
O=C(O)c1cccc(NS(=O)(=O)c2ccc3nnn(O)c3c2)c1 | 11.9%
COc1ccc(-n2c3nc4ccccc4nc3c3c(=N)oc(C)nc32)cc1 | 55.9% (active)
Cc1cc(C(F)(F)F)nn1C(=O)c1cccnc1Cl | 6.5%
CC(=O)Cc1nsc(NC(=O)c2ccccc2)n1 | 6.4%
Cc1ccc(C(=O)NCc2ccco2)cc1S(=O)(=O)Nc1cccc(C)c1C | 0.8%
